PubChem BioAssay

assay: DUSP6 inhibitors restoring Erk phosphorylation by chemical complementation, primary imaging in DUSP6-transfected HeLa (AID 609); details: HeLa MKP-3 transfected, phospho-Erk imaging KS statistic; measured here: cell density z-score; at 10 µM; cells stimulated with TPA for 15 min

SMILES | z-score
O=C1C=C(O)CC(c2cccs2)C1 (stereo not given) | -0.072
Cc1c(C(Nc2ccccn2)c2ccccc2)c(=O)n(-c2ccccc2)n1C (stereo not given) | -0.885
O=C(c1nsnc1-c1ccccc1O)N1CCCCC1 | 0.333
Cc1cc(=O)oc(C)c1C(=O)N1CCN(C)CC1 | -1.15
CCCOc1ccc(C2NC(=O)NC2=O)cc1 (stereo not given) | -0.563
O=c1c(-c2ccc3c(c2)OCCO3)c(C(F)(F)F)oc2cc(O)cc(O)c12 | 1.65
Cn1c(=NCC(O)COc2ccccc2)sc2ccccc21 (stereo not given) | 0.424
COc1cc(-c2cc(C(F)(F)F)n3ncc(C(=O)O)c3n2)cc(OC)c1OC | 0.0221
CCOC(=O)CSc1nc(-c2ccncc2)ccc1C#N | -1.46
COc1ccc(OCC(O)Cn2c(Nc3cccc(C)c3)nc3c2c(=O)n(C)c(=O)n3C)cc1 (stereo not given) | 1.7
CCCCn1c2nc3ccccc3nc2c2c(=O)n(CC(C)C)cnc21 | 0.699
CCN(CC)S(=O)(=O)c1ccc2c(c1)c(C(=O)O)cn2C | 0.944
CSc1nc(C)cc(OCCNS(=O)(=O)c2cc(C)ccc2C)n1 | 0.846
CCOc1nc(SC(C(C)=O)C(=O)Nc2ccccc2)nc(N(C)C)n1 (stereo not given) | 0.486
O=C(Oc1ccccc1N1C(=O)CCC1=O)c1ccco1 | 0.222
Cc1cc(C)c(C#N)c(SCC(=O)NC2CC2)n1 | 2.42
COC(=O)c1ccccc1NC=C1C(=O)OC2(CCCCC2)OC1=O | -1.26
Cc1cc(C)n(C(=O)CN2C(=O)CCC2=O)n1 | -0.373
CN1C2C=C3C(C#N)=C(N)C(C#N)(C#N)[C@@H](c4ccsc4)[C@@H]3C1CC2 (stereo not given in full) | 1.76
Cc1ccc(/C=c2\sc3n(c2=O)CN(c2ccc(Br)cc2)CN=3)o1 | 1.52

SMILES | z-score
Clc1ccccc1-c1nn2c(-c3ccccn3)nnc2s1 | 0.327
CC(=O)NC1(C(F)(F)F)C(=O)Nc2c1c(=O)n(C)c(=O)n2C (stereo not given) | 0.582
CC(Sc1nc(N2CCCCC2)c2c(c1C#N)CCCC2)C(=O)O (stereo not given) | -0.692
CCN(CC)CCCn1c(C)cc2c(c1=O)C(c1cccc(Cl)c1)C(C#N)=C(N)O2 (stereo not given) | -0.339
CCCCOC(=O)CSc1nc(N)c(C#N)c(-c2ccc(OC)cc2)c1C#N | -2.23
COc1ccc(N2CCN(C3CC(=O)NC3=O)CC2)cc1 (stereo not given) | 0.114
O=C(c1ccco1)N1CCN(c2ncnc3c2[nH]c2ccccc23)CC1 | 1.15
COc1ccc(OC)c(C2NC(=O)c3sc(=S)n(-c4ccccc4)c3N2)c1 (stereo not given) | -1
CCOc1ccc(-c2nn3c(-c4ccc(OC)cc4)nnc3s2)cc1 | 0.559
c1cncc(-c2nnc3sc(C4CCCCC4)nn23)c1 | 0.167
Cc1c(C(=O)O)c(=S)sn1CCOc1ccccc1 | 0.114
CCC1(C)Cc2c(sc3c2c(=O)n(C)c2nnc(SCc4ccc5c(c4)OCO5)n32)CO1 (stereo not given) | 1.16
CCCC(=O)N1CCN(c2nc(CC(C)C)c3c(c2C#N)CCC3)CC1 | -0.247
COC(=O)c1c(C)noc1-c1cc(C)on1 | -1.72
CN1c2ccccc2N(C)C1c1c(O)ccc2ccccc12 | 0.38
O=C1CCC(=O)N1CN(C(=O)c1ccco1)c1ccc(Cl)c(Cl)c1 | -1.21
CC(C)Oc1ccc(Cc2c(O)nc(NCCCN(C)C)[nH]c2=O)cc1 | -0.061
CCCCOc1ccc(CSC(CC(=O)O)C(=O)O)cc1 (stereo not given) | -0.61
COCc1cc(=O)[nH]c(Nc2nc3ccc(C)cc3o2)n1 | 0.289
CCOC(=O)CCCCC(=O)NC(CO)C(=O)NC (stereo not given) | -1.05

same assay, conditions: HeLa MKP-3 transfected, phospho-Erk imaging KS statistic; measured here: nuclear c-Myc green intensity z-score; at 10 µM; cells stimulated with TPA for 15 min

SMILES | z-score
O=C1C=C(O)CC(c2cccs2)C1 (stereo not given) | -0.344
Cc1c(C(Nc2ccccn2)c2ccccc2)c(=O)n(-c2ccccc2)n1C (stereo not given) | 0.0466
O=C(c1nsnc1-c1ccccc1O)N1CCCCC1 | 0.0172
Cc1cc(=O)oc(C)c1C(=O)N1CCN(C)CC1 | 0.212
CCCOc1ccc(C2NC(=O)NC2=O)cc1 (stereo not given) | 1.62
O=c1c(-c2ccc3c(c2)OCCO3)c(C(F)(F)F)oc2cc(O)cc(O)c12 | -1.41
Cn1c(=NCC(O)COc2ccccc2)sc2ccccc21 (stereo not given) | -0.57
COc1cc(-c2cc(C(F)(F)F)n3ncc(C(=O)O)c3n2)cc(OC)c1OC | -0.381
CCOC(=O)CSc1nc(-c2ccncc2)ccc1C#N | -0.434
COc1ccc(OCC(O)Cn2c(Nc3cccc(C)c3)nc3c2c(=O)n(C)c(=O)n3C)cc1 (stereo not given) | -1.51
CCCCn1c2nc3ccccc3nc2c2c(=O)n(CC(C)C)cnc21 | 0.544
CCN(CC)S(=O)(=O)c1ccc2c(c1)c(C(=O)O)cn2C | -0.275
CSc1nc(C)cc(OCCNS(=O)(=O)c2cc(C)ccc2C)n1 | -0.567
CCOc1nc(SC(C(C)=O)C(=O)Nc2ccccc2)nc(N(C)C)n1 (stereo not given) | -0.655
O=C(Oc1ccccc1N1C(=O)CCC1=O)c1ccco1 | -0.0545
Cc1cc(C)c(C#N)c(SCC(=O)NC2CC2)n1 | -0.939
COC(=O)c1ccccc1NC=C1C(=O)OC2(CCCCC2)OC1=O | -1.2
Cc1cc(C)n(C(=O)CN2C(=O)CCC2=O)n1 | -0.831
CN1C2C=C3C(C#N)=C(N)C(C#N)(C#N)[C@@H](c4ccsc4)[C@@H]3C1CC2 (stereo not given in full) | -1
Cc1ccc(/C=c2\sc3n(c2=O)CN(c2ccc(Br)cc2)CN=3)o1 | -1.23

SMILES | z-score
Clc1ccccc1-c1nn2c(-c3ccccn3)nnc2s1 | 0.132
CC(=O)NC1(C(F)(F)F)C(=O)Nc2c1c(=O)n(C)c(=O)n2C (stereo not given) | -0.0109
CC(Sc1nc(N2CCCCC2)c2c(c1C#N)CCCC2)C(=O)O (stereo not given) | 0.635
CCN(CC)CCCn1c(C)cc2c(c1=O)C(c1cccc(Cl)c1)C(C#N)=C(N)O2 (stereo not given) | 0.269
CCCCOC(=O)CSc1nc(N)c(C#N)c(-c2ccc(OC)cc2)c1C#N | 0.0198
COc1ccc(N2CCN(C3CC(=O)NC3=O)CC2)cc1 (stereo not given) | -0.641
O=C(c1ccco1)N1CCN(c2ncnc3c2[nH]c2ccccc23)CC1 | 0.243
COc1ccc(OC)c(C2NC(=O)c3sc(=S)n(-c4ccccc4)c3N2)c1 (stereo not given) | 0.762
CCOc1ccc(-c2nn3c(-c4ccc(OC)cc4)nnc3s2)cc1 | -1.74
c1cncc(-c2nnc3sc(C4CCCCC4)nn23)c1 | -0.011
Cc1c(C(=O)O)c(=S)sn1CCOc1ccccc1 | 1.14
CCC1(C)Cc2c(sc3c2c(=O)n(C)c2nnc(SCc4ccc5c(c4)OCO5)n32)CO1 (stereo not given) | 0.737
CCCC(=O)N1CCN(c2nc(CC(C)C)c3c(c2C#N)CCC3)CC1 | 0.583
COC(=O)c1c(C)noc1-c1cc(C)on1 | 0.497
CN1c2ccccc2N(C)C1c1c(O)ccc2ccccc12 | -1.52
O=C1CCC(=O)N1CN(C(=O)c1ccco1)c1ccc(Cl)c(Cl)c1 | 0.938
CC(C)Oc1ccc(Cc2c(O)nc(NCCCN(C)C)[nH]c2=O)cc1 | -1.61
CCCCOc1ccc(CSC(CC(=O)O)C(=O)O)cc1 (stereo not given) | -0.895
COCc1cc(=O)[nH]c(Nc2nc3ccc(C)cc3o2)n1 | 0.499
CCOC(=O)CCCCC(=O)NC(CO)C(=O)NC (stereo not given) | 1.41
